# Values without a mark were called inactive. The list shows a part of the results. Calls of active or inactive are those of the source.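 The calls were made as follows, unless noted: active = mean inhibition above 46.68%, the untreated control wells mean plus 3 SD; inactive = the rest.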
# Key:
# [1] = target: Nuclear receptor coactivator 1 (Homo sapiens) (UniProt Q15788); assay: NCOA1 GAL4-fusion reporter inhibition – cell-based, luminescence, quadruplicate, confirmation (AID 588820); settings: HEK293 GAL4-SRC1 luciferase reporter, at 3.6 µM, active compounds read high;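 also: 0% = DMSO wells and 100% = gossypol 36 µM treated wells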
# Nuclear receptor coactivator 1 (Homo sapiens), sequence (Q15788 whole entry, looked up, the tested form may be a part): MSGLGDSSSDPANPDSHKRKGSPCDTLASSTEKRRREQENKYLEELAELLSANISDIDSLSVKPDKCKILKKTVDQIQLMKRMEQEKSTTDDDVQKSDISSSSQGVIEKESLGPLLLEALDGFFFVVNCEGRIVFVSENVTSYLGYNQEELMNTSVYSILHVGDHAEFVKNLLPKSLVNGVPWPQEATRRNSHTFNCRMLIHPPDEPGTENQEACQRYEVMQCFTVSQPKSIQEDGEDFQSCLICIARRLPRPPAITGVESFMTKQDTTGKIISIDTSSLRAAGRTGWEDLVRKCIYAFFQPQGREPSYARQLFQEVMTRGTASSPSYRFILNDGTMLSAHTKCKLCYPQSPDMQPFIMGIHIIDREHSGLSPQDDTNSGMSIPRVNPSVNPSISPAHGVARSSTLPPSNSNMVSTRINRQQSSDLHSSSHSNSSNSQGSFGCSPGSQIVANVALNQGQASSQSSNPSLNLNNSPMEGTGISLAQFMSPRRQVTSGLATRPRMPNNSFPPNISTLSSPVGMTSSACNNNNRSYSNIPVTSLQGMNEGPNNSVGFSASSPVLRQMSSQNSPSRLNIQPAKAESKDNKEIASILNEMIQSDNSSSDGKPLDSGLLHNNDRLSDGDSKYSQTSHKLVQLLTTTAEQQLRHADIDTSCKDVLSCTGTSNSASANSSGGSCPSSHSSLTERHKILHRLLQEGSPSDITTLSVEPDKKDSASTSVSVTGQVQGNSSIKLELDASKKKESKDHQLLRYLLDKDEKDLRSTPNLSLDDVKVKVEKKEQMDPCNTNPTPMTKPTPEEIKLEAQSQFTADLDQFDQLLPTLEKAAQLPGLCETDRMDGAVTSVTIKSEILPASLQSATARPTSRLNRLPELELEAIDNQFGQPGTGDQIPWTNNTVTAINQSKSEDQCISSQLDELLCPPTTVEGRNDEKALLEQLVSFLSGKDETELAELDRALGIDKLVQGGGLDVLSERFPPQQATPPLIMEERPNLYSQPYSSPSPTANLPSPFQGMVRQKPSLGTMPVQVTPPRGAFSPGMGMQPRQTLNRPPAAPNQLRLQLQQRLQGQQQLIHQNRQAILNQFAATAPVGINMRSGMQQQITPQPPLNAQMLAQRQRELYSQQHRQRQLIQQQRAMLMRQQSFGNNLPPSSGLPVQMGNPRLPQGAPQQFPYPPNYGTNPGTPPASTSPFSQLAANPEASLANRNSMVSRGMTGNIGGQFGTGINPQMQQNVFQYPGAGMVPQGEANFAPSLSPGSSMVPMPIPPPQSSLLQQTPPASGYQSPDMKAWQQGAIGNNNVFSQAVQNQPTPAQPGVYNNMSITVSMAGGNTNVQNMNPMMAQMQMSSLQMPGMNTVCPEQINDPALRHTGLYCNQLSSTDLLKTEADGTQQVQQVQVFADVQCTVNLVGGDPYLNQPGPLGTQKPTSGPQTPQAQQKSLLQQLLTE
# [2] = repression of VP16-driven luciferase reporter – cell-based, luminescence, high throughput, counter-screen for SRC1 inhibitor project (AID 588824; in the data active = inhibition above about 25%); settings: cell-based VP16 transactivation luciferase luminescence; at 3.6 µM; active compounds read high
# [3] = StAR promoter reporter inhibitors, counter-screen for LRH-1 inverse agonist project, cell-based, luminescence, high throughput (AID 651611; in the data active = inhibition above about 28%); settings: StAR promoter luciferase reporter counterscreen, at 3.6 µM, active compounds read high
# [4] = target: Nuclear receptor subfamily 5 group A member 2 (Homo sapiens) (UniProt O00482); assay: NR5A2 activity suppression in reporter cells – cell-based, luminescence, confirmation (AID 651613; in the data active = inhibition above about 42%;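 also: HEK293T cells co-transfected with LRH-1 and StAR promoter luciferase reporter; 0% = vehicle wells and 100% = parental cells lacking receptor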); settings: cell-based LRH-1 luciferase reporter, inverse agonism; at 3.6 µM; active compounds read high
# Nuclear receptor subfamily 5 group A member 2 (Homo sapiens), sequence (O00482 whole entry, looked up): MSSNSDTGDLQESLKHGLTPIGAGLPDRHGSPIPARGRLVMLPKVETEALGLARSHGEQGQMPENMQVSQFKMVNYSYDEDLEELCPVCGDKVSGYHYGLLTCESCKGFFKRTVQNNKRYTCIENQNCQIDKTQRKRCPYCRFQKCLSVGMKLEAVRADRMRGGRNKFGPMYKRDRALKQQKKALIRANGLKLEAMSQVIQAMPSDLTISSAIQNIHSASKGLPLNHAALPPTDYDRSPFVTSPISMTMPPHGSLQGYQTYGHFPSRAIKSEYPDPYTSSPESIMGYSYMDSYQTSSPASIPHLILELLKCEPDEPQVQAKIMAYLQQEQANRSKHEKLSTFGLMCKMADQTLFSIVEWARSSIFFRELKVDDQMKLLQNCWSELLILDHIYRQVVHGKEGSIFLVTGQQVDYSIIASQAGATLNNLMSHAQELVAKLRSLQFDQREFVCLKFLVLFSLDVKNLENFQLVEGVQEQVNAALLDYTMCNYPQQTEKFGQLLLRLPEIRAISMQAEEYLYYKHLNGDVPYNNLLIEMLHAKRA
# [5] = target: Steroidogenic factor 1 (Homo sapiens) (UniProt Q13285); assay: inverse agonism at SF1 nuclear receptor – cell-based, luminescence, high throughput, counter-screen for LRH-1 inverse agonist project (AID 651614; in the data active = inhibition above about 44%;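 also: cells cotransfected with StAR promoter reporter and SF1 expression vector; 0% = vehicle on cells with receptor and 100% = vehicle on cells lacking receptor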); settings: cell-based SF1 luciferase reporter, at 3.6 µM, active compounds read high
# Steroidogenic factor 1 (Homo sapiens), sequence (Q13285 whole entry, looked up, the tested form may be a part): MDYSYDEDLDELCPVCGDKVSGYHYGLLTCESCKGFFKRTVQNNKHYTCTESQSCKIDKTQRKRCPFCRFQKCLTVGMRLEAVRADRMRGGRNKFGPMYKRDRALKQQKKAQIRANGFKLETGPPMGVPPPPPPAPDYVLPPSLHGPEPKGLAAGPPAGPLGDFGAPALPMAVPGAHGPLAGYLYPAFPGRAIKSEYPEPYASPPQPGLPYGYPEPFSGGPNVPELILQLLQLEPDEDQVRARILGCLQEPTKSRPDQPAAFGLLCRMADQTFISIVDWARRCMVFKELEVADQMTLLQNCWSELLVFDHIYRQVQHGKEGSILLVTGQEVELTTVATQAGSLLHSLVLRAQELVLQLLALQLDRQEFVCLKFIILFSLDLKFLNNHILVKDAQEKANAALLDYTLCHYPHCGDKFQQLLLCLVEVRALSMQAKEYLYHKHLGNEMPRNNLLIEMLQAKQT
# [6] = compounds suppressing VP16-driven luciferase signal – cell-based, luminescence, high throughput, counter-screen for LRH-1 inverse agonist project (AID 651615; in the data active = inhibition above about 33%); settings: Gal4-VP16 luciferase reporter cells, at 3.6 µM, active compounds read high
# [7] = target: Photoreceptor-specific nuclear receptor (Homo sapiens) (UniProt Q9Y5X4); assay: retest of NR2E3-NCOR disrupting agonists – cell-based, luminescence, CHO-S two-hybrid, confirmation (AID 624378;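 active = average inhibition above a cutoff equal to the mean inhibition of all tested compounds plus one SD, cut at about 70% in these data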;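 also: 0% = DMSO in NR2E3 cells and 100% = DMSO in cells lacking NR2E3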); settings: CHO-S mammalian two-hybrid NR2E3-NCOR, luciferase luminescence; at 3.98 µM; active compounds read high
# Photoreceptor-specific nuclear receptor (Homo sapiens), sequence (Q9Y5X4 whole entry, looked up): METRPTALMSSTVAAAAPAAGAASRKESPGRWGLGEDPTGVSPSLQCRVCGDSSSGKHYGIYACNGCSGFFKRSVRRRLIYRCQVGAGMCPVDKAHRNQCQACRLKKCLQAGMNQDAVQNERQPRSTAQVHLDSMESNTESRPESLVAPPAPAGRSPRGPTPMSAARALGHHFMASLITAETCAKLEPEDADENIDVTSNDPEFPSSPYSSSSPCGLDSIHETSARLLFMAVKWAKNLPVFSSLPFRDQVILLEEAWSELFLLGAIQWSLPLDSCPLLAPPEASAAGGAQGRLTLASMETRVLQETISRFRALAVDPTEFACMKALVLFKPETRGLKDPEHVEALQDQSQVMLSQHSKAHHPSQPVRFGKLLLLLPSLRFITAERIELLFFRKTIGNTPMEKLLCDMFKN
# [8] = nonselective effects on VP16 transactivation – cell-based, luminescence, CHO-S, high throughput, counter-screen for NR2E3 agonist project, confirmation (AID 624379;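 active = mean inhibition above a cutoff equal to the average over all tested compounds plus one standard deviation, cut at about 70% in these data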;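 also: 0% = DMSO with VP16-transfected cells and 100% = DMSO with cells lacking VP16; higher means less reporter light so more repression of VP16 activity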); settings: CHO-S GAL4-VP16 luciferase reporter, at 3.98 µM, active compounds read high
# [9] = VP16-driven transactivation reporter suppression – cell-based, luminescence, HEK293, counter-screen for COUP-TFII antagonist project (AID 687007; in the data active = inhibition above about 13%); settings: HEK293 Gal4-VP16 luciferase reporter, at 8.5 µM, active compounds read high
# [10] = target: COUP transcription factor 2 (Homo sapiens) (UniProt P24468); assay: retest of COUP-TFII reporter suppressors – cell-based, luciferase reporter, HEK293, triplicate, confirmation (AID 687008;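 active = mean inhibition over three repeats above a set limit taken from the earlier primary screen, cut at about 38% in these data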;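 also: 100% = cells given the luciferase reporter alone without the COUP-TF2 vector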); settings: HEK293 NGFI-A luciferase reporter, luminescence; at 8.5 µM; active compounds read high
# COUP transcription factor 2 (Homo sapiens), sequence (P24468 whole entry, looked up): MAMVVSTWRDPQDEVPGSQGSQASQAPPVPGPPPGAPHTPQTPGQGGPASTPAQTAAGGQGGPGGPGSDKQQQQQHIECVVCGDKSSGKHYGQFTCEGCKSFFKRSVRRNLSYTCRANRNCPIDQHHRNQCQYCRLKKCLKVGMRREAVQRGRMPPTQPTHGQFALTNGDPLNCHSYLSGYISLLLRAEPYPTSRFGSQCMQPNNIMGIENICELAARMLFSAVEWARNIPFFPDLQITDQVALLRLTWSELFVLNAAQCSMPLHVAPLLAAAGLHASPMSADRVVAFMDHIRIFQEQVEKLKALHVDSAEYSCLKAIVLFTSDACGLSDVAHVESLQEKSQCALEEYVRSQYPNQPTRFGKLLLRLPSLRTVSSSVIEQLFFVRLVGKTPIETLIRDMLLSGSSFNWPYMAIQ
compound,measurement,setting,value
O=C(NCc1ccccc1)c1cccc(NC(=O)c2ccccc2)c1,inhibition,[1],-0.73%
same,inhibition,[2],39.8% (active)
same,inhibition,[3],32.8% (active)
same,inhibition,[4],52.4% (active)
same,inhibition,[5],59.2% (active)
same,inhibition,[6],62% (active)
Cc1ccc(/C=C2/CNC/C(=C/c3ccc(C)cc3)C2=O)cc1,inhibition,[1],-19.2%
same,inhibition,[2],43.8% (active)
same,inhibition,[3],47% (active)
same,inhibition,[4],79.3% (active)
same,inhibition,[5],64.9% (active)
same,inhibition,[6],80.2% (active)
CN(C)CCN1C(=O)c2cccc3cc([N+](=O)[O-])cc(c23)C1=O,inhibition,[1],-146%
same,inhibition,[2],47.5% (active)
same,inhibition,[3],67% (active)
same,inhibition,[4],96.7% (active)
same,inhibition,[5],84.4% (active)
same,inhibition,[6],68.2% (active)
COc1ccc(NS(=O)(=O)c2ccc(-c3cnc(C4CC4)o3)cc2)cc1OC,inhibition,[1],-15.9%
same,inhibition,[2],37.2% (active)
same,inhibition,[3],53.2% (active)
same,inhibition,[4],77.5% (active)
same,inhibition,[5],78.8% (active)
same,inhibition,[6],31.6% (active)
C#Cc1ccc(NC(=O)C2(C)CCN2C(=O)Cc2ccc(-c3ccccc3)cc2)cc1 (centres undefined),inhibition,[1],12.8%
same,inhibition,[2],36.2% (active)
same,inhibition,[7],50.6%
same,inhibition,[8],52.9%
same,inhibition,[9],6.08%
same,inhibition,[10],44.2% (active)
CC(C)Cn1c(N)c(C(=O)COC(=O)c2cc3ccccc3cc2O)c(=O)n(C)c1=O,inhibition,[1],14.6%
same,inhibition,[2],8.44%
Cc1nc2ccc(NC(=O)c3cc(S(=O)(=O)N(C)c4ccccc4)ccc3Cl)cc2s1,inhibition,[1],-5.16%
same,inhibition,[2],33.7% (active)
same,inhibition,[3],30.4% (active)
same,inhibition,[4],57.5% (active)
same,inhibition,[5],59.5% (active)
same,inhibition,[6],47.6% (active)
O=C(NNc1ccnc2cc(Cl)ccc12)C1CCCCC1,inhibition,[1],-34.1%
same,inhibition,[2],31.1% (active)
CCc1c(C)nc2ncnn2c1NCCc1ccc(OC)cc1,inhibition,[1],-21.1%
same,inhibition,[2],28.3% (active)
same,inhibition,[3],46.9% (active)
same,inhibition,[4],53.9% (active)
same,inhibition,[5],66.2% (active)
same,inhibition,[6],42.2% (active)
CSc1sc(C(=O)NC(=O)NCc2cccnc2)c(C)c1-c1ccon1,inhibition,[1],3.32%
same,inhibition,[2],1.48%
Clc1ccc(-c2nnc(CSc3nnc(-c4cccs4)n3Cc3ccccc3)o2)cc1,inhibition,[1],-0.02%
same,inhibition,[2],30.5% (active)
same,inhibition,[3],5.56%
same,inhibition,[4],51.7% (active)
same,inhibition,[5],48.9% (active)
same,inhibition,[6],41.6% (active)
CN(C)CCNc1ccc2nnn3c4ccc(O)cc4c(=O)c1c23,inhibition,[1],0.55%
same,inhibition,[2],50.6% (active)
same,inhibition,[3],47.1% (active)
same,inhibition,[4],71.1% (active)
same,inhibition,[5],71.5% (active)
same,inhibition,[6],75.9% (active)
CC(C)Oc1ccccc1NC(=O)CSc1nc2ccccc2c(=O)n1C,inhibition,[1],-5.84%
same,inhibition,[2],13.4%
COc1cccc(CNc2nc(NCc3cccs3)nc3ccsc23)c1,inhibition,[1],-9.48%
same,inhibition,[2],2.77%
same,inhibition,[7],67.6%
same,inhibition,[8],47.4%
same,inhibition,[9],-0.37%
same,inhibition,[10],13.2%
Brc1ccc2c(c1)-c1ccccc1C1=NCCN12,inhibition,[1],-49.1%
same,inhibition,[2],40.9% (active)
same,inhibition,[3],39% (active)
same,inhibition,[4],104% (active)
same,inhibition,[5],75.8% (active)
same,inhibition,[6],71.6% (active)
Cc1cc(C)c(CN2CCN(C(=O)Cn3cnc4c(OCc5ccccc5)ncnc43)CC2)c(C)c1,inhibition,[1],4.65%
same,inhibition,[2],38.5% (active)
CC1(C)CC(N2CCCC2)=CC(=[N+]2CCCC2)C1,inhibition,[1],2.13%
same,inhibition,[2],23.9%
same,inhibition,[3],12%
same,inhibition,[4],62% (active)
same,inhibition,[5],55.2% (active)
same,inhibition,[6],51.4% (active)
Cc1ccc2occ(/C=N/NC(=O)c3ccccc3O)c(=O)c2c1,inhibition,[1],5.51%
same,inhibition,[2],13.2%
same,inhibition,[3],14.5%
same,inhibition,[4],3.45%
same,inhibition,[5],2%
same,inhibition,[6],25%
CCOC(=O)c1c(NC(=O)C(C)N2CCN(C(=O)c3ccco3)CC2)sc2c1CCCC2 (centres undefined),inhibition,[1],16.6%
same,inhibition,[2],12%
CN(Cc1ccccc1)C(=O)c1ccc(NC(=O)Cc2ccc(NC(=O)C3CCCN(C(=O)CCc4ccccc4)C3)cc2)cc1 (centres undefined),inhibition,[1],-11.5%
same,inhibition,[2],37.6% (active)
same,inhibition,[3],29% (active)
same,inhibition,[4],62.2% (active)
same,inhibition,[5],64.3% (active)
same,inhibition,[6],55.8% (active)
CCCCCCN1C2=NCCCN2c2ccccc21,inhibition,[1],1.1%
same,inhibition,[2],10.4%
Cc1cccc(-n2ncc3c2CCCC3NC(=O)c2ccncc2)c1C (centres undefined),inhibition,[1],-10.4%
same,inhibition,[2],26.6% (active)
same,inhibition,[3],14.7%
same,inhibition,[4],54.5% (active)
same,inhibition,[5],52.1% (active)
same,inhibition,[6],44% (active)
CCOc1ccc(NC(=O)c2ccc(CN3CCc4ccccc4C3)cc2)cc1,inhibition,[1],-25.7%
same,inhibition,[2],36.5% (active)
COc1ccc(-c2coc3c(C(=O)NCc4ccc(OC)c(OC)c4)cccc23)c(C)c1,inhibition,[1],-32%
same,inhibition,[2],41.2% (active)
same,inhibition,[3],28% (active)
same,inhibition,[4],80.8% (active)
same,inhibition,[5],49% (active)
same,inhibition,[6],57.8% (active)
CCOC(=O)Cc1csc(SCC(=O)c2c(N)n(CC(C)C)c(=O)n(C)c2=O)n1,inhibition,[1],-7.3%
same,inhibition,[2],26.3% (active)

# Reference: PubChem BioAssay
